Experimental findings from ChEMBL document CHEMBL4513216, “Probing the Open Global Health Chemical Diversity Library for Multistage-Active Starting Points for Next-Generation Antimalarials” (ACS Infect Dis, 2020) are described below.

Among all 69,000 compounds or so, about 8,600 (12%) showed an effect of 50% or more. Shown is part of a subset that was picked to be rich in strong results.

The test system of this assay is Plasmodium berghei. Briefly: Screen against P. berghei liver stage (PbLuc), transformed with Luciferase, at 10uM. It is filed as functional, HepG2. To be noted: tested at 10 uM.
For `CN(C)c1ncc(C(=O)N2C[C@H]3CC(Oc4ccccc4)C[C@H]3C2)cn1` (stereo partly drawn), the INHIBITION was 2.35%.
As for `Cc1cc(N(C)C)nc(N(C)Cc2csc(C)n2)n1`, the INHIBITION was found to be -3.35%.
To `COC(=O)c1ccn(CC(=O)Nc2nn(CC3CC3)c3ccccc23)n1` belongs 32.3%; to `CC(C)NC(=O)CN(C)C(=O)c1csc(Cc2ccccc2F)n1`, 23.1%.
Consider `CC(=O)N(Cc1ncc(C)o1)C1CCN(Cc2nccn2C)C1` (stereo not drawn), for which the INHIBITION was 11.45%.
For the compound `CCCn1nccc1NC(=O)CN1CCCC1c1cccn1C` (stereo not drawn), the INHIBITION is recorded as 25.1%.
The value for `CN(C)c1ccccc1C(=O)N1CCOC2(CNCCOC2)C1` (stereo not drawn) was 8.53%.
The value for `Cc1nc(C)c(C(=O)N2Cc3cc(F)ccc3CC2C)o1` (stereo not drawn) was -9.17%.
Regarding `O=C(O)c1cnc(-c2cccc3c2CCNC3)c(Cl)c1`, the INHIBITION was 2.15%.
On to `Cc1ccc(C(=O)NCCN2CCOCC2)c(=O)[nH]1`, for which the INHIBITION was determined as -14.1%.
To `CSc1ncc(C(=O)NCCn2nccc2C)cn1` belongs 5.785%; to `CCC(CC)C(=O)N1CCN(Cc2cc(-c3ccncc3)nn2C)CC1`, -8.12%; to `CSCCC(NC(=O)c1ccc2ccccc2n1)C(=O)N(C)C` (stereo not drawn), 60.8%.
The value for `O=C(NCC1CCC2(CCNCC2)CO1)c1ccno1` (stereo not drawn) was 5.36%; that for `Cc1csc(CN2CCC[C@]3(C[C@H](Oc4ccccn4)CO3)C2)n1` was 35.1%.
The value for `Cc1cc(N(C)C)nc(N2CCN(Cc3nccn3C)CC2)n1` was -87%; that for `O=c1cc(CN2CC[C@@]3(O)CCCC[C@H]3C2)c2cccc3c2n1CCC3` was 42.1%; that for `CCOC1Sc2nnc(C)n2N=C1c1ccc(Cl)cc1` (stereo not drawn) was 31.8%.
On to `COC(=O)c1ccc(NC(C)c2ccc3c(c2)CC(=O)N3)nn1` (stereo not drawn), for which the INHIBITION is on record as -4.12%.
On to `CC(C)(C)CCNC(=O)c1ccc(Cl)c(NS(C)(=O)=O)c1`, for which the INHIBITION was -3.81%.
`CCN(Cc1cccc2c1OCO2)C(=O)NCc1ccccn1`: the INHIBITION is given as -27.8%.
To `CC(C)CN(Cc1ccccn1)Cc1ccccc1OCC(=O)O` belongs 54.4%.
`CSCCC(=O)N1CCN(CC(O)C(C)(C)C)CC1` (stereo not drawn): the INHIBITION is on record as -46.4%.
To `COc1ccc(CNc2cc3[nH]c(O)nc3cc2C)cc1` belongs 29.1%; to `OC1COCCN(Cc2cccc(N3CCOCC3)c2)C1` (stereo not drawn), 15.9%.
To `Cc1csc(C2(NCc3nc(-c4ccco4)no3)CCCC2)n1` belongs 62%; to `Cc1cccc(S(=O)(=O)N2C[C@@H]3C[C@H](C(=O)N(C)C)[C@H](C2)O3)c1`, 42.3%; to `CCOCCNC(=O)c1cccnc1N1CCCC1c1ccccn1` (stereo not drawn), -31%.
The value for `COc1ccc(CN2CC(=O)N(c3ccc(C)cc3)CC2C)cc1O` (stereo not drawn) was 43.2%.
For `CCNC(=O)NCc1nn(CCN2CCCC2)c(=O)c2ccccc12`, the INHIBITION is 47.7%.
The value for `Cc1ccccc1CN(C)C(=O)CN1CCCCC1Cn1cncn1` (stereo not drawn) was 81.2%; that for `COc1ccc(C2(C(=O)NCc3c(C)ncc4c3CCNC4)CC2)cc1` was 44.3%; that for `Cc1cc(CCC(N)=O)cc(C2CCCN2Cc2ccnn2C)n1` (stereo not drawn) was -2.11%.
The value for `CCO[C@H]1CC[C@H]2[C@H]1OCCN2C(=O)c1nn(C)c2ccccc12` was 67.3%; that for `CCN1CCN(CC(C)(O)c2cccc(C(F)(F)F)c2)CC1` (stereo not drawn) was 20.1%.
To `CC(C)c1nc(C(=O)N2CCOCC2CC(=O)c2ccco2)c[nH]1` (stereo not drawn) belongs 9.48%.
For `CCc1noc(CS(=O)(=O)Cc2ccccc2C)n1`, the INHIBITION worked out at 61.3%.
To `CSCCC(=O)N1CCN(CC(C)O)CC1` (stereo not drawn) belongs 68.2%; to `CC(=O)N[C@@H]1CN(Cc2oc3ccccc3c2C)C[C@H]1c1ccc(C)o1`, 37.7%; to `Cc1ccc(CN(C(=O)c2cccc(NC(N)=O)c2)C2CC2)o1`, 17.9%.
The value for `c1ccn2c(C3CCCN(c4ncnc5c4CCNC5)C3)nnc2c1` (stereo not drawn) was -20.8%; that for `CC(=O)NC1CCN(C(=O)Nc2cccc(C(F)(F)F)c2)CC1` was 27.9%.
To `Cc1cc(N2CCC(O)CC2)nc(C)n1` belongs 41%; to `O=C(c1ccncc1)N1CCCC2(COCCN(c3ccccc3)C2)C1` (stereo not drawn), -6.82%.
In the case of `CCc1ncncc1C(=O)NC1CCc2nc(C)cn2C1` (stereo not drawn), the INHIBITION was determined as -53.5%.
On to `c1ccc(O[C@@H]2CC[C@H]3[C@H]2OCCN3Cc2ccsc2)nc1`, for which the INHIBITION was determined as 20.9%.
On to `O=C(c1ccccn1)N1C[C@H]2CC[C@@H](C1)N(C(=O)CCC(F)(F)F)C2`, for which the INHIBITION turned out to be 6.33%.
To `COc1cccc(COCC(=O)N2CCN(S(C)(=O)=O)CC2)c1` belongs 28.74%; to `Cc1cccc(C2(O)CCN(C(=O)c3ccccn3)CC2)c1C`, 57.8%.
To `COc1cccc2ccc(N3CCC(O)(c4ccc(C)cn4)CC3)nc12` belongs -44.2%.
To `Cn1ccnc1CNC(=O)N(CCCO)C1CCc2ccccc21` (stereo not drawn) belongs 8.05%; to `O=C(NC1CC(F)(F)C1)[C@]12COC[C@H]1CN(Cc1ccsc1)C2`, 35.8%; to `CN(C)c1cc(C2CCCN(C(=O)c3noc4c3CCCC4)C2)ccn1` (stereo not drawn), 65.7%.
